# Screening data: PubChem, National Center for Advancing Translational Sciences (NCATS)
# Hits are enriched below; roughly 12% of the tested compounds scored in any of these assays.
# NS1 inh: blocks influenza NS1 protein function; Potency, µM (titrated, usually from 46.1 µM), for inactives: at the highest dose activity, positive = more growth; AID 2326; 270,000 compounds, 0.4% hits; calls by dose curve; further: potency means the concentration at half of the fitted maximal effect; actives are rising curves; nearly all actives have a fitted effect of over 50% in size
#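 S. cerevisiae expressing influenza A NS1, grown in glucose, washed, then diluted 1:100 into pH 6.0 -URA galactose medium with 23 nl compound. Growth recovery read as OD600; NS1-free strain serves as control.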
# HCV inhibitor: inhibitors of hepatitis C virus infection; AID 651820; Huh7.5.1 HCVcc-Cre infection, luciferase reporter, 44 h; Potency, µM (titrated, usually from 41.8 µM), for the others: top-dose activity change, negative = inhibition, most hits filed as inhibitors; 340,000 compounds, 3.4% hits; further: potency means the concentration at half of the fitted maximal effect; on the % scale 0 is the no-effect control and ±100 the full control effect
#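 HCVcc-Cre virus at an moi near 0.5 was added right after compound to cells cultured 4 h from seeding (1,000 cells/well). Luciferase activity was determined 44 h later, 15 min after substrate addition at RT.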
# AMA1 RON2 block: disrupts binding of P. falciparum AMA1 to RON2; AlphaScreen AMA1-biotinylated RON2 peptide binding; Potency, µM (top dose mostly 58.2 µM), inactives show at the highest dose activity change, negative = inhibition, usual class: inhibitors; 360,000 compounds, 0.2% hits; AID 720542;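 further: potency means the concentration at half of the fitted maximal effect; 0% = vehicle wells and -100% = peptide control; nearly all actives have a fitted effect of over 45% in size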
#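 AMA1 (3D7) with his tag at 25 nM final met compounds first, then biotinylated RON2 peptide at 25 nM; detection used donor plus acceptor beads, 10 µg/mL apiece, read by AlphaScreen after 30 min at room temperature.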
# SARS PLpro yeast-1: SARS-CoV PLP inhibition in yeast; S. cerevisiae expressing SARS-CoV PLpro, growth rescue; Potency, µM (titrated, usually from 32.9 µM), for the others: at the highest dose activity, positive = growth rescue, most hits filed as activators; 330,000 compounds, 0.19% hits; AID 485353; calls by dose curve; further: potency means the concentration at half of the fitted maximal effect; 0% is about no effect; nearly all actives have a fitted effect of over 55% in size
# Pf growth 48h: P. falciparum growth inhibition at 48 hours (one generation); P. falciparum luciferase growth in erythrocytes, 48 h; Potency, µM (series often up to 28.7 µM), without a hit: at the highest dose activity change, negative = inhibition, hits mostly inhibitors; 310,000 compounds, 5.9% hits; AID 504832; further: potency means the concentration at half of the fitted maximal effect; on the % scale 0 is the no-effect control and ±100 the full control effect
#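 In quantitative HTS format, infected erythrocytes bearing luciferase-reporter parasites were treated for a single generation at 37 C. Luminescence after adding detection reagent served as the growth measure.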
# Pf growth 96h: P. falciparum growth inhibition at 96 hours; P. falciparum luciferase reporter growth, 96 h; Potency, µM (doses to about 28.7 µM), inactives show top-dose activity change, negative = inhibition, usual class: inhibitors; 320,000 compounds, 6.9% hits; further: potency means the concentration at half of the fitted maximal effect; on the % scale 0 is the no-effect control and ±100 the full control effect
#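 P. falciparum expressing integrated firefly luciferase grown in erythrocytes (2% hematocrit, 0.05% parasitemia final) with compounds for 96 hours at 37 C, 5% CO2. Growth inhibition read as loss of luminescence after adding luciferase detection reagent.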
# SARS PLpro yeast-2: Validates SARS-CoV PLpro inhibitor hits in yeast; yeast expressing SARS-CoV PLpro, growth phenotype rescue; shares compounds with SARS PLpro yeast-1; 1,000 compounds, 19% hits; calls only; call rule not given here
# Active calls of the source: *; i = inactive; ? = inconclusive; · = no result shown; + = active, no number; [ ] = another dose, or the depositor's remark. Unless noted, the call rests on the fitted dose curve; in most records, active means well fitted curve in the direction sought with a large enough effect; inconclusive means small, poorly fitted or top-dose-only effect, or another doubt; inactive means no such curve, though single readings can be large; an effect the other way counts as inactive or inconclusive.
SMILES,NS1 inh,HCV inhibitor,AMA1 RON2 block,SARS PLpro yeast-1,Pf growth 48h,Pf growth 96h,SARS PLpro yeast-2
COCCn1ccc2c(OCC(=O)Nc3cccc(NC(C)=O)c3)cccc2c1=O,·,1.9%,-9.0%,-1.1%,-28.6%,?,·
O=S(=O)(NC1CCSc2ccccc21)c1ccc(Cl)nc1 (stereo unspecified),-9.4%,-1.3%,-7.6%,-2.8%,-4.5%,-29.1%,·
CCN(CC)S(=O)(=O)c1cccc(C(=O)Nc2cc(C)on2)c1,2.1%,-14.8%,6.1%,-4.5%,?,?,·
Cc1cc2nc(-c3ccco3)c(Cc3ccccc3C(F)(F)F)n2c(C)c1Br,·,·,-0.7%,·,·,·,·
CC(C)(C)c1ccc(C(=O)N2CCCN(C(=O)c3ccc(C(C)(C)C)cc3)CC2)cc1,-2.3%,-9.6%,16.8%[2.32 µM],-12.7%,31.1%,157.5%,·
CC(C)CCCN1C(Nc2ccccc2)=NC[C@@H]1CC(C)C,-6.1%,?,-6.5%,-5.0%,?,?,·
O=c1c2ccccc2nc(COc2ccccc2)n1/N=C/c1cc([N+](=O)[O-])ccc1O,-29.0%,25.1%,-8.4%,5.62µM*,2.62µM*,?,?
CCOC(=O)N1CCC(NC(=O)CCc2c(C)nc3c(c(C)nn3-c3ccccc3)c2C)CC1,11.1%,13.7%,11.1%,·,·,·,·
NS(=O)(=O)c1cccc(NC(=O)CCSc2ccccc2Cl)c1,0.0%,10.6%,11.6%,?,78.7%,109.9%,i
Cc1cc(/C=N/n2c(COc3ccccc3C)nc3ccccc3c2=O)c(O)c([N+](=O)[O-])c1,?,?,?,3.55µM*,3.29µM*,?,+
COc1cc(C(=O)NC(=S)NNC(=O)c2cnccn2)cc(OC)c1OC,-31.4%,?,-47.7%,?,11.7µM*,?,i
NC(=S)Nc1cccc2cccnc12,2.6%,16.3%,-3.2%,?,7.3%,?,i
O=C(N/N=C/c1cc2ccccc2nc1Cl)/C(=C/c1cccs1)NC(=O)c1ccccc1,26.6%,?,-16.9%,?,·,6.4%,i
CCCCNC(=O)C1CCN(S(=O)(=O)c2c(C)noc2/C=C\c2ccc(OC)cc2)CC1,-0.4%,-3.1%,24.0%,?,·,10.4µM*,+
CC(C)(C)c1ccc(SCCc2ccccn2)cc1,-8.3%,-2.0%,20.8%,0.3%,175.5%,189.8%,·
CC(=O)CSc1ncnc2sc3c(c12)CCC(C)C3 (stereo unspecified),7.0%,?,52.8%,3.0%,-14.6%[1.15 µM],-6.2%,·
NC(=O)N[C@H](CC(=O)O)C(=O)O,-3.1%,·,·,·,·,·,·
COc1ccc(C(=O)COC(=O)C2CC3CCCC(C2)C3=O)cc1Br (stereo unspecified),·,3.1%,-21.7%,?,?,6.8%,i
CCOc1ccc(NC(=O)CN(C)C(=O)c2c(C)nn(-c3ccc(F)cc3)c2Cl)cc1OCC,·,?,-0.8%,?,?,-1.1%,i
COc1ccccc1Nc1nc(N)nc(CSC(=S)N2CCC(C)CC2)n1,?,1.2%,5.3%[2.32 µM],15.8µM*,?,?,i
CCOc1ccc(CNC(=O)C2CCN(S(=O)(=O)c3ccc4c(c3)CCCC(=O)N4)CC2)cc1,2.7%,-20.4%,4.8%,?,9.28µM*,9.28µM*,+
CC(=O)CCc1ccc(OCC(=O)Nc2cccc(S(=O)(=O)N(C)c3ccccc3)c2)cc1,·,-26.0%,22.4%,-0.8%,?,?,·
C=CCOc1ccccc1/C=N/NC(=O)c1ccc(Cl)cc1Cl,-8.5%,-18.5%,0.0%,-19.5%,4.0%,-8.8%,·
COc1ccc(N2CC(C(=O)N3CCN(c4ccccc4)CC3)CC2=O)cc1 (stereo unspecified),13.3%,3.6%,13.3%,16.8%,-5.7%,?,·
Cn1c(/N=C/c2cccs2)nc2ccccc21,0.4%,2.1%,1.1%,-3.0%,0.7%,20.9%,·
SMILES,NS1 inh,HCV inhibitor,AMA1 RON2 block,SARS PLpro yeast-1,Pf growth 48h,Pf growth 96h,SARS PLpro yeast-2
C=CCc1cc(OC)ccc1OCCN(C)Cc1ccccc1,-1.7%,-6.4%,?,?,-2.3%,-13.7%[5.75 µM],i
N#Cc1ccc(S(=O)(=O)N2CCN(C(=O)[C@@H]3CCCN3C(=O)c3cccs3)CC2)cc1,·,3.3%,20.7%,-0.8%,-10.0%,?,·
CCCn1c(NC(=O)c2cccc(C)c2C)nc2ccccc21,-58.8%,11.2µM*,88.0%,?,·,8.28µM*,i
Cc1ccc(SC[C@H](Cc2ccccc2)N2CCN(CC(C)C)CCC2=O)cc1,-39.4%,-21.5%,-4.1%,-1.0%,?,?,·
C=CCCN(C(CC(C)C)C(=O)OC)S(=O)(=O)c1cc(Br)ccc1Br (stereo unspecified),-6.7%,5.6%,19.6%,-9.0%,?,?,·
CCN(CC)S(=O)(=O)c1ccc(N/N=C/c2ccc(O)cc2O)nc1,10.6%,?,5.4%,5.01µM*,2.33µM*,3.7µM*,i
COc1cc(NC(=O)COc2ccc(-n3ccnc3)cc2)cc(OC)c1,·,?,-6.8%,0.5%,-27.9%,?,·
Oc1ccc(/C=N/Nc2ncc(Br)cn2)c(O)c1,-4.0%,?,26.6%[11.6 µM],?,?,?,i
COc1ccc(S(=O)(=O)N(CC(=O)N2CCN(c3ccccc3OC)CC2)c2ccccc2)cc1,?,?,14.6%,4.47µM*,?,22.3%,i
COc1cc(C(=O)NCC2CCCO2)ccc1OCc1ccc(Cl)cc1 (stereo unspecified),·,?,-3.5%,-0.5%,?,?,·
Cc1ccc(N(C)S(=O)(=O)c2cccc(C(=O)OCC(=O)N(C)Cc3ccccc3)c2)cc1,·,·,-4.2%,·,·,·,·
Oc1[nH]c2ccccc2c1N=NC(=S)NCC1CCCO1 (stereo unspecified),7.2%,?,9.1%,3.5%,?,?,·
CC(/C=N/Nc1nc(C)cc(C)n1)=C\c1ccc(C(C)C)cc1,8.3%,-10.3%,35.9%,11.2µM*,10.4µM*,?,+
CC(C)Oc1ccc(/C=N/NC(N)=S)cc1,-6.1%,-3.4%,38.8%,?,84.8%,-15.9%,+
Cc1c(C(=O)Oc2ccc(F)cc2)sc2ncn(Cc3cccc(F)c3)c(=O)c12,-3.5%,6.8%,1.4%,?,2.7%,11.3%,i
O=C(NCP(=O)(O)O)c1cccnc1,-6.6%,·,·,·,·,·,·
